Screening data (PubChem BioAssay)
Most compounds without a hit are left out; they make up all but 2.4% or so of the library.
POLI inh: inhibitors of human DNA polymerase iota; Q9UNA4; Pol iota fluorescent replication assay, 10 min; AID 588590; actives 1% (n = 390,000); Potency, µM (titrated, usually from 115 µM), hits mostly inhibitors
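Pol iota at 10 nM preincubated 15 min with compounds at room temperature; reaction started with fluorescent substrate, 50 nM final. Fluorescence read kinetically at 0 and 10 min; buffer-only wells as negative control.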
Pol beta inh: inhibitors of human DNA polymerase beta; Potency, µM (highest dose often 114 µM), hits mostly inhibitors; P06746; actives 1.3% (n = 340,000); Pol beta primer extension/strand displacement, fluorescence kinetic
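Preincubation: enzyme (10 nM) with compound, 15 min, RT. Reaction: substrate added to 50 nM final. Reads: 0 and 10 min. Analysis: normalized, Hill fit.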
Pol eta inh-1: DNA polymerase eta (human) inhibition. Q9Y253. recombinant Pol eta, fluorescent DNA replication assay. Potency, µM (titrated, usually from 114 µM), hits mostly inhibitors. actives 1.2% (n = 390,000)
Target sequence (Q9Y253 whole entry, looked up): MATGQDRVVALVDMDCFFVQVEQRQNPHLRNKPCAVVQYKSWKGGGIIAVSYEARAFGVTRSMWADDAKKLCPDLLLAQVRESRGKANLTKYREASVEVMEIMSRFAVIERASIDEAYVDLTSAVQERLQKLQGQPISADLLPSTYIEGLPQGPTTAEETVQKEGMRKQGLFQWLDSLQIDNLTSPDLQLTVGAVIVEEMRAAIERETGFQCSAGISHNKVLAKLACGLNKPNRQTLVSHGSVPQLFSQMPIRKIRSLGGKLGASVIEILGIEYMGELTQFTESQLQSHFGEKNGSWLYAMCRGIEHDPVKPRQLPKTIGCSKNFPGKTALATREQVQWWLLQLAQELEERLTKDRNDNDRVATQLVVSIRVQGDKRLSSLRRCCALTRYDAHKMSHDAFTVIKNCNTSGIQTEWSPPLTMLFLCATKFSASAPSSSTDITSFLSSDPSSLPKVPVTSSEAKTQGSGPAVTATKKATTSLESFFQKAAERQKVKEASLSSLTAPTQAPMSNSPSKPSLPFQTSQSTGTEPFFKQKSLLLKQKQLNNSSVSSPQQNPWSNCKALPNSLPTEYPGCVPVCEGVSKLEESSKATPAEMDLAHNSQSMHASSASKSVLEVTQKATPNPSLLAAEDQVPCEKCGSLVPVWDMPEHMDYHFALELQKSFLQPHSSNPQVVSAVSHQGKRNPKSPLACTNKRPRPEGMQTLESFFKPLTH
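Fluorescent replication assay: 50 nM final substrate added after a 15 min room-temperature compound preincubation with 10 nM enzyme. Signal taken at 0 min and again at 10 min.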
WRN helicase inh-1: WRN helicase (human) inhibition | Q14191 | WRN helicase unwinding, fluorescent forked duplex, kinetic | Potency, µM (titrated, usually from 114 µM), actives largely listed as inhibitors | actives 0.46% (n = 360,000) | AID 651768; also: nearly all actives have a fitted effect of over 55% in size
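WRN at 20 nM final was preincubated with compound for 15 min at room temperature; reaction started with 100 nM forked duplex oligonucleotide carrying fluorophore and quencher plus 2 mM ATP (final). Unwinding followed kinetically by red fluorescence (ex 525/em 598 nm).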
Pol kappa inh: DNA polymerase kappa (human) inhibition. Potency, µM (titrated, usually from 107 µM), actives largely listed as inhibitors. purified Pol kappa, fluorescent DNA synthesis assay, 10 min. actives 0.53% (n = 400,000)
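Fluorescent qHTS in 1536-well format: enzyme (10 nM) and compound sat 15 min at room temperature before 50 nM substrate (final) was added. Signal taken at 0 and 10 min; no-enzyme buffer wells were negative controls.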
FEN1 inh-1: human FEN1 inhibition | P39748 | actives 0.35% (n = 390,000) | AID 588795 | Potency, µM (doses to about 114 µM), usual class: inhibitors | Recombinant FEN1 flap cleavage, fluorescence, 15 min; also: nearly all actives have a fitted effect of over 65% in size
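Recombinant FEN1 (10 nM) was preincubated with pin-transferred compounds for 15 min at room temperature, then flap DNA substrate (50 nM final) was added. Plates were read at 0 and 15 min, and normalized concentration–response data were fitted to a four-parameter Hill equation.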
PGK validate: validation of Trypanosoma brucei phosphoglycerate kinase inhibitors. TbPGK coupled GAPDH assay, Kinase-Glo luminescence. AID 686980. actives 79% (n = 500). shares compounds with Pol kappa inh. Potency, µM (doses to about 57.5 µM), usual class: inhibitors; also: nearly all actives have a fitted effect of over 65% in size
Pol iota confirm: Human Pol iota inhibitor confirmatory assay; Pol iota primer extension, TAMRA/BHQ fluorescence; shares compounds with Pol kappa inh; actives 77% (n = 1,500); Potency, µM, actives largely listed as inhibitors
Pol eta inh-2: confirmation of human DNA polymerase eta inhibitors; shares compounds with Pol eta inh-1; Pol eta primer extension, TAMRA/BHQ fluorescence, 10 min; Potency, µM, most hits filed as inhibitors; actives 64% (n = 2,600); AID 720502
FEN1 inh-2: FEN1 inhibition, cherry-pick retest; Potency, µM, most hits filed as inhibitors; shares compounds with FEN1 inh-1; FEN1 flap cleavage, TAMRA/BHQ2 fluorogenic DNA substrate; actives 79% (n = 880); also: nearly all actives have a fitted effect of over 60% in size
WRN helicase inh-2: WRN helicase inhibition, cherry-pick retest | AID 720497 | shares compounds with WRN helicase inh-1 | WRN helicase DNA unwinding, fluorescence kinetic | actives 63% (n = 610) | Potency, µM (top dose mostly 57.1 µM), hits mostly inhibitors; also: nearly all actives have a fitted effect of over 65% in size
TO displacement: counter-screen for WRN helicase inhibitors: DNA binding; actives 10% (n = 610); shares compounds with WRN helicase inh-1; thiazole orange DNA binding displacement, fluorescence; Potency, µM (highest dose often 57.1 µM), usual class: inhibitors;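 also: drop in dye fluorescence marks compound binding to DNA; nearly all actives have a fitted effect of over 60% in size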
BLM counter: counter-screen for WRN helicase inhibitors: human BLM helicase inhibition | actives 60% (n = 610) | Recombinant BLM helicase DNA unwinding, red fluorescence | Potency, µM (top dose mostly 57.1 µM), usual class: inhibitors | shares compounds with WRN helicase inh-1; also: nearly all actives have a fitted effect of over 60% in size
A number is an active result; i = inactive; ? = inconclusive; nt = no result shown; [ ] = dose if it differs, or a comment. Calls follow the shape of the dose curve; as a rule, active = well fitted curve in the direction sought with a large enough effect; inconclusive = small, poorly fitted or top-dose-only effect, or another doubt; inactive = no such curve, though single readings can be large; an effect the other way counts as inactive or inconclusive.

SMILES	POLI inh	Pol beta inh	Pol eta inh-1	WRN helicase inh-1	Pol kappa inh	FEN1 inh-1	Pol iota confirm	Pol eta inh-2	FEN1 inh-2	WRN helicase inh-2	TO displacement	BLM counter	others
O=C(Nc1ccc(-c2ccco2)cc1)C1CCCN(Cc2ccc(CO)o2)C1 (stereo not given)	?	i	i	i	i	i	nt	nt	nt	nt	nt	nt
O=C(Nc1ccc2nc(-c3ccc4nc[nH]c4c3)[nH]c2c1)c1cccs1	1.1µM	4.5µM	20µM	40µM	35µM	45µM	?	?	?	22µM	i	24µM
COc1cc(/C=C2\CC/C(=C\c3cc(OC)c(O)c(OC)c3)C2=O)cc(OC)c1O	2.8µM	4.5µM	1.8µM	11µM	10µM	6.3µM	27	9.5	8.5	3.4µM	6.1µM	5.4µM
Cc1ccc(NC(=O)CSc2nnc(Cc3cccn3C)n2-c2ccc(F)cc2)cc1	i	i	i	i	i	i	nt	nt	nt	nt	nt	nt
COC(=O)N1CCC2(CCCN(C(=O)Nc3cccc(F)c3)C2)CC1	nt	nt	nt	nt	i	nt	nt	nt	nt	nt	nt	nt
O=C(N/N=C/c1cn(Cc2cccc(F)c2)c2ccccc12)c1cc(O)cc(O)c1	?	1.4µM	1.6µM	20µM	7.1µM	22µM	8.4	8.5	60	5.4µM	24µM	2.2µM	PGK validate=2.1µM
COC(=O)c1ccccc1NC(=O)C1=CC(c2ccc(C)cc2)=NS(=O)(=O)N1C	i	i	i	nt	i	i	nt	nt	nt	nt	nt	nt
O=C(Cc1ccccc1)N/N=C/c1cc(Br)cc(Br)c1O	i	i	i	i	i	i	nt	nt	nt	nt	nt	nt
Cc1cc(=O)[nH]c(SCC(=O)NCc2ccco2)n1	8.91µM	12.6µM	3.16µM	18.9µM	35.5µM	i	29.9	19	nt	?	i	21.5µM
COC(=O)c1c(NC(=O)COC(=O)[C@@H](NS(=O)(=O)c2cccc(Cl)c2)C(C)C)sc2c1CCC2	i	i	i	i	i	i	nt	nt	nt	nt	nt	nt
O=C(CCSCCC(=O)NCc1ccco1)NCc1ccco1	i	22.4µM	11.2µM	13.4µM	?	i	33.6	26.9	nt	21.5µM	i	17.1µM
O=c1cc(-c2ccccc2)oc2c1ccc1ccccc12	nt	nt	nt	nt	i[19.4 µM]	nt	nt	nt	nt	nt	nt	nt
O=C(O)c1ccccc1NS(=O)(=O)c1ccc(N/N=C/c2cccc(O)c2O)c([N+](=O)[O-])c1	10µM	nt	3.2µM	20µM	28µM	40µM	34	30	48	19µM	27µM	6.1µM	PGK validate=12µM
N#C/C(=C\c1ccc(O)c(O)c1)C(=O)Nc1cccc2ncccc12	3.2µM	0.79µM	2.8µM	14µM	4µM	45µM	6.7	3.8	?	4.3µM	12µM	1.7µM
CCN1/C(=C/c2ccc3cc(C)ccc3[n+]2CC)Sc2cc(C)c(C)cc21	i	14.1µM	?	50.1µM	i	31.6µM	42.3	75.7	4.78	24.1µM	21.5µM	?
